# Source: PubChem
# SMN2 splice up: qHTS Assay for Enhancers of SMN2 Splice Variant Expression. HEK293 SMN2-luciferase splicing reporter, luminescence, 30-36 h. Potency, µM (doses to about 46.1 µM), inactives show at the highest dose activity change, positive = activation, most hits filed as activators. 2.8% of 210,000 active. AID 1458, 2008; further: % of control where 0% means no effect; nearly all actives have a fitted effect of over 55% in size
#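 qHTS luciferase splicing reporter: luminescence rises when SMN2 exon 7 is included in transfected HEK293 cells. Compound exposure lasted 30-36 h at 37C, with 4.5 mM final sodium butyrate as control, followed by a ONE-Glo read.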
# Rab9 prom act: qHTS Assay for Rab9 Promoter Activators; Huh7 Rab9 promoter-luciferase reporter, luminescence, 24 h; Potency, µM (top dose mostly 9.22 µM), without a hit: top-dose activation, negative = inhibition, actives largely listed as activators; 2.8% of 320,000 active; AID 485297, 2010; further: % of control where 0% means no effect; nearly all actives have a fitted effect of over 60% in size
#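 Steps: seed 1500 Huh7 Rab9-luc cells per well, rest 2 h at 37 °C; add compound in DMSO; incubate 24 h; add luciferase reagent, 10 min ambient; read luminescence.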
# ELG1 genotoxic: qHTS screen for small molecules that induce genotoxicity in human embryonic kidney (HEK293T) cells expressing luciferase-tagged ELG1. HEK293T ELG1-luciferase reporter, luminescence, 16 h. Potency, µM (series often up to 46 µM), for the others: at the top dose activity change, positive = activation, hits mostly activators. 1.3% of 330,000 active; further: % of control where 0% means no effect; nearly all actives have a fitted effect of over 60% in size
#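 Reporter readout depends on ELG1 protein level, which increases with genetic stress. After 16 hr compound exposure at 37 °C, luciferase activity was quantified using ONE-Glo.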
# NPC1 promoter act: qHTS Assay for NPC1 Promoter Activators. Huh7 NPC1 promoter luciferase reporter, 24 h. Potency, µM (top dose mostly 9.22 µM), for the others: at the highest dose activation, actives largely listed as activators. 2.4% of 320,000 active. AID 485313, 2010; further: % of control where 0% means no effect; nearly all actives have a fitted effect of over 60% in size
#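 Readout is luciferase luminescence, reflecting NPC1 promoter activation in stably transfected Huh7 cells after 24 h compound exposure at 37 °C in reduced-serum medium with 10% FBS.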
# FLuc counter: qHTS profiling assay for firefly luciferase inhibitor/activator using purifed enzyme and Km concentrations of substrates (counterscreen for miR-21 project). purified FLuc, Km substrates, luminescence inhibition. Potency, µM (highest dose often 57.5 µM), for inactives: at the top dose activity change, negative = inhibition, most hits filed as inhibitors. 6.9% of 360,000 active;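 further: plate controls were vehicle for no effect and reference inhibitor for full effect; nearly all actives have a fitted effect of over 55% in size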
# Target sequence (P08659 whole entry, looked up): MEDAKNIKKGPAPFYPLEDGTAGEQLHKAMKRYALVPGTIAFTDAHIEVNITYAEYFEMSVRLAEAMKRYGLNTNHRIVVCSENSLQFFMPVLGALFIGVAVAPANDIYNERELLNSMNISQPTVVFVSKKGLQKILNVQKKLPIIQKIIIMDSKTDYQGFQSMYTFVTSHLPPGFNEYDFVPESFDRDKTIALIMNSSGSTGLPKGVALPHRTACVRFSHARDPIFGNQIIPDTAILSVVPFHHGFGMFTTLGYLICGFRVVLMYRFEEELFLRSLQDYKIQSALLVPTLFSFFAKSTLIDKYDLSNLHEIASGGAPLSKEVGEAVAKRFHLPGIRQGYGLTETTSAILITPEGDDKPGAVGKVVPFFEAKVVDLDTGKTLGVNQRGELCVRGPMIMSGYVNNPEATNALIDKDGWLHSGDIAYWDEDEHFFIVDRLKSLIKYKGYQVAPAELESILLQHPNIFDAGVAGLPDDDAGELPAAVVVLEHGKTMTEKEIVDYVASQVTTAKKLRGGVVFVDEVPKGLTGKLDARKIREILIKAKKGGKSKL
#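 Biochemical qHTS of compounds, final roughly 60 µM downward over six points, against 10 nM purified firefly luciferase using Km concentrations of substrates (10 uM D-luciferin, 10 uM ATP) in Tris acetate pH 7.5 buffer; luminescence output.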
# The depositor's hits bear a star; ? = inconclusive; · = no result shown; [ ] = another dose, or the depositor's remark. Only some compounds are listed: those with a hit (about 7.5% of all), similar ones and a draw of the others. The call rests on the fitted dose curve; in most records, active means well fitted curve in the direction sought with a large enough effect; inconclusive means small, poorly fitted or top-dose-only effect, or another doubt; inactive means no such curve, though single readings can be large; an effect the other way counts as inactive or inconclusive. Potency means the concentration at half of the fitted maximal effect.
SMILES,SMN2 splice up,Rab9 prom act,ELG1 genotoxic,NPC1 promoter act,FLuc counter
CCC1CCCCN1CC(O)COCc1cccc(OC)c1 (configuration not stated),·,-3%,-10%,1%,0%
CCNC(=S)SCCOc1ccccc1C,-10%,3%,-1%,0%,?
CC(C)c1ccc(NC(=O)CSc2n[nH]c(=O)n2-c2ccc3c(c2)OCCO3)cc1,·,2%,-2%,1%,-10%
CC(=O)N1N=C(c2cccc(NS(C)(=O)=O)c2)CC1c1ccc2c(c1)OCO2 (configuration not stated),·,15%,0%,18%,?
COc1cc(/C=N/NC(=O)c2cc(-c3cccn3C)n[nH]2)cc(OC)c1OC,?,2%,-3%,-3%,?
O=C(CCn1c(=O)c2cccn2c2cccnc21)NCc1ccccc1F,·,·,·,·,0%
COc1cccc(CN2CCN(C(=O)c3ccc(-c4ccccc4)cc3)CC2)c1,-22%,-3%,-8%,8%,2%
C=CCN(CC=C)Cc1cc(=O)n2c(-c3ccccc3)csc2n1,·,1%,0%,-1%,-5%
O=S(=O)(Nc1ccc2c(c1)OCCO2)c1cccc2nsnc12,-13%,1%,16µM*,1%,24µM*
Fc1ccc(CSc2nnc3ccc(-c4ccncc4)nn23)cc1,-4%,5%,8%,-6%,3%
Cc1ccc(-c2cn3cccc(C)c3n2)cc1NS(=O)(=O)c1ccccc1,23%,·,·,·,17µM*
O=C(Oc1ccccc1)n1c(=S)oc2ccccc21,30%,2%,3%,0%,2%
Cc1ccccc1NC1=NC(C)(C)N=C(N)N1,0.22µM*,3%,0%,9%,-1%
Cc1c(Cl)cccc1NC(=O)N1CCN(C(=O)c2ccco2)CC1,·,9%,2%,0%,-2%
CCN(CC)c1nc2c(S(=O)(=O)c3cccc(Cl)c3)nnn2c2ccsc12,·,·,·,·,-1%
Cn1c(=O)n(C)c2cc(C(N)=O)ccc21,22µM*,1%,9%,-2%,8%[2.3 µM]
CN(C(=O)CSc1nc2ccccc2o1)C1CCCCC1,·,2.8µM*,?,2.2µM*,7.6µM*
CC(C)C(=O)Nc1cccc(-c2nc3ccccc3c(=O)o2)c1,-3%,1%,3%,-1%,?
CN(CC(=O)NCCc1ccccc1)Cc1ccco1,·,26%,21µM*,?,?
CCOc1ccc(/C=C2\SC(=S)N(CCC(=O)O)C2=O)cc1,·,-31%,0%,-11%,1.7µM*
O=C(Nc1ccccc1C(=O)OCc1cc(=O)n2c3c(sc2n1)CCCC3)c1ccc(Cl)cc1,·,·,·,·,-11%
CCn1ccc(C(=O)Oc2ccc(Cl)cc2)n1,-11%,-4%,2%,3%,7.6µM*
CNCCOCC(O)CSc1ccccc1 (configuration not stated),-4%,-1%,4%,-5%,9%
O=C(CCC(=O)N1CCN(c2ccc(F)cc2)CC1)N1CCN(c2ccc(F)cc2)CC1,·,-2%,-8%,-4%,4%
Cc1ccc(-c2noc(-c3ccccc3NC(=O)c3ccccc3)n2)cc1,·,·,·,·,0%
SMILES,SMN2 splice up,Rab9 prom act,ELG1 genotoxic,NPC1 promoter act,FLuc counter
COC(C(=O)Nc1ccnn1C1CCN(Cc2cccc(C)n2)CC1)c1ccccc1 (configuration not stated),·,0%,2%,-1%,3%
Cc1cc(-c2nc3ccccc3[nH]2)ccc1N,6.3µM*,0.56µM*,?,0.89µM*,4.3µM*
CC(C)c1ccc(C2=CC(c3cccc(Cl)c3)n3ncnc3N2)cc1 (configuration not stated),·,·,·,·,-16%
O=C(N/N=C/c1ccccn1)c1cccc(NC(=O)c2ccccc2Cl)c1,·,15%,9%,3%,17µM*
CCCNc1ccc(C(=O)OCC)cc1[N+](=O)[O-],-11%,?,?,?,27µM*
COC(=O)CNC(=O)CNC(=O)c1nn(-c2ccc(OC)c(Cl)c2)c(=O)c2ccccc12,-11%,2%,-1%,-8%,1%
COc1cc(/C=C(\C#N)c2nc3ccccc3[nH]2)ccc1OC(=O)c1ccco1,35µM*,?,?,26%,0.95µM*
Cc1ccccc1Nc1c(-c2c[nH]c3ccccc23)nc2cccc(C)n12,11µM*,·,·,·,2%
CCOC(=O)c1ccc(-c2ccc3c(c2)CCC3)nc1C,·,1µM*,3.7µM*,1.6µM*,1.5µM*
COc1cccc2sc(Nc3nnc(-c4ccccc4Cl)o3)nc12,-23%,-15%,11%,-15%,12µM*
CCC(=O)N(C)/C=C1\Sc2ccccc2C1=O,4%,9%,4%,-6%,11µM*
O=C(Nc1ccncc1)c1ccc2ncsc2c1,·,19%,?,25%,-18%
Cc1ccc(S(=O)(=O)n2nc(C)c(S(=O)(=O)N3CCCCC3)c2C)cc1,·,-3%,2%,-6%,0%
COc1ccccc1NC(=O)c1ccc2[nH]c(C)c(C)c2c1,·,2.8µM*,?,?,12µM*
Cc1ccc(-c2nn(-c3cccc(F)c3)cc2CNCc2cccnc2)o1,·,1%,-6%,-1%,19µM*
COc1cc(/C=N/Nc2cc(C)nc(N)n2)ccc1O,·,-4%,?,2%,9.5µM*
O=C(Nc1cc2c(cc1Br)OCCO2)c1cccs1,22µM*,2.5µM*,12µM*,2.8µM*,11µM*
O=c1[nH]c2ccccc2nc1/C=C/c1ccc(Cl)cc1,·,0.89µM*,9.2µM*,3.2µM*,?
